# Data as given in the supplement of paper PMC10849652.
# The full data set covers some 7,900 targets. This sample favours those with a hit. About 0.6% of all pairs of compound and target were hits. Unmarked numbers belong to inactive results.
# Assays:
# Assay in all cases: log2 fold change, soluble protein after heating vs DMSO (PISA); higher = thermal stabilisation; K562 cells, 10 uM, 30 min; active = over 0.2 and 3.5 SD of the protein, either way, in both replicates (recomputed)
# [1] = compound: C#Cc1cccc(Nc2ncnc3cc(OCCOC)c(OCCOC)cc23)c1 [erlotinib]
# Method in brief: (§1)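 K562 cells at 2×10^6 cells/mL were treated with 10 μM compound for 30 min. Aliquots were heated for 3 min across 48°C-58°C, pooled, and extracted in PBS with 0.5% NP-40 at 4°C; soluble protein was the supernatant after 21,000xg for 90 min. Soluble protein was quantified by TMTpro 16plex LC-MS/MS with channel sums equalised, and reported as log2 fold change in thermal stability against DMSO controls, with values from duplicates.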
# [2] = compound: C/C(=N\NC(=O)C1=CC(=CC=C1)S(=O)(=O)N2CCOCC2)/C3=C(C=CC(=C3)Cl)O
# Method in brief: as §1
# [3] = compound: C1=CC(=C(C=C1Cl)C2=NC3=NC=CN=C3C(=N2)NC4=CC=NC=C4)F
# Method in brief: as §1
# [4] = compound: C1=CC(=CC=C1C2=NC3=C(N2)C=C(C=C3)C(=O)N)OC4=CC=C(C=C4)Cl
# Method in brief: as §1
# [5] = compound: C1=CC2=C(C=CC(=C2)/C=C\3/C(=O)NC(=NCC4=CC=CS4)S3)N=C1
# Method in brief: as §1
# [6] = compound: C1=CC2=NC=CN=C2C=C1/C=C/3\C(=O)NC(=O)S3
# Method in brief: as §1
# [7] = compound: C1=CC=C(C=C1)C2=NC(=C(N2)C3=CC=NC=C3)C4=CC(=C(C=C4)Cl)O
# Method in brief: as §1
# [8] = compound: C1=CC=C2C(=C1)C3=NNC4=CC=CC(=C43)C2=O
# Method in brief: as §1
# [9] = compound: C1CCN(C1)C(=O)NC2=CC=CC(=C2)NC3=NC=C(C(=N3)NCCC4=CN=CN4)Br
# Method in brief: as §1
# [10] = compound: C1CN(CCC1(CC2=CC=C(C=C2)Cl)N)C3=NC=NC4=C3C=CN4
# Method in brief: as §1
# Sequence of UniProt O00566 (O00566 whole entry, looked up): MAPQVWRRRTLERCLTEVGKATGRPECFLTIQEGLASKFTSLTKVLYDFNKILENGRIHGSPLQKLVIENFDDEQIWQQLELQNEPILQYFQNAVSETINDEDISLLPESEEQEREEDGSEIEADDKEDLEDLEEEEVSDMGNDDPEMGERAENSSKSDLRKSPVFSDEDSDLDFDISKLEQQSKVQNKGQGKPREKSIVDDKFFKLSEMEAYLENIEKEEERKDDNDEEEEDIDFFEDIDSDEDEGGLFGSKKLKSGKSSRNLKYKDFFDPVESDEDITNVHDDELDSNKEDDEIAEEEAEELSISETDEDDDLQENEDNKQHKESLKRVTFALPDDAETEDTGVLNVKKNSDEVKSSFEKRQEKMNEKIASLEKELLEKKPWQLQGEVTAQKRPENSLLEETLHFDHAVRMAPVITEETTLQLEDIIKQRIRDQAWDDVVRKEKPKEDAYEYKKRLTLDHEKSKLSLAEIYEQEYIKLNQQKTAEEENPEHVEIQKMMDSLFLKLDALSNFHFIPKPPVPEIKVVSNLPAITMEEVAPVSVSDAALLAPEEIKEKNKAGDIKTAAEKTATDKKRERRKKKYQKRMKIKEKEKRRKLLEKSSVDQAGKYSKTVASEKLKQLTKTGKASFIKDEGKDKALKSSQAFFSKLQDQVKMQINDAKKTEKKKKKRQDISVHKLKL
# Sequence of UniProt O75323 (O75323 whole entry, looked up): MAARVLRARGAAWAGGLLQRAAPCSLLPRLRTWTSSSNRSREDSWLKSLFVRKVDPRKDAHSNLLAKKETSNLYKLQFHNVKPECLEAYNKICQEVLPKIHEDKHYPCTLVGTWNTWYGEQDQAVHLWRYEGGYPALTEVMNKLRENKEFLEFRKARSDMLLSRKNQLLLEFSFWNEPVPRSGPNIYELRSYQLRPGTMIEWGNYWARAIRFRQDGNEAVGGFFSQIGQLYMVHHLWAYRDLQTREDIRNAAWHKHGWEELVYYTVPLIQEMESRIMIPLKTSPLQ
# Sequence of UniProt Q9H1E3 (Q9H1E3 whole entry, looked up): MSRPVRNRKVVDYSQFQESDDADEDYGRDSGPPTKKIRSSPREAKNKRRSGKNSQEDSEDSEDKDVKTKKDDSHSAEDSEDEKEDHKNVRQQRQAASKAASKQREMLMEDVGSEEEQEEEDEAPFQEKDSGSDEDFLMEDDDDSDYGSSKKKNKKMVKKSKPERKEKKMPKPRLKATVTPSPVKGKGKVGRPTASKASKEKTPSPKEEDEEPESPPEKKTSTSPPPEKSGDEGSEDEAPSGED
# Sequence of UniProt P22059 (P22059 whole entry, looked up): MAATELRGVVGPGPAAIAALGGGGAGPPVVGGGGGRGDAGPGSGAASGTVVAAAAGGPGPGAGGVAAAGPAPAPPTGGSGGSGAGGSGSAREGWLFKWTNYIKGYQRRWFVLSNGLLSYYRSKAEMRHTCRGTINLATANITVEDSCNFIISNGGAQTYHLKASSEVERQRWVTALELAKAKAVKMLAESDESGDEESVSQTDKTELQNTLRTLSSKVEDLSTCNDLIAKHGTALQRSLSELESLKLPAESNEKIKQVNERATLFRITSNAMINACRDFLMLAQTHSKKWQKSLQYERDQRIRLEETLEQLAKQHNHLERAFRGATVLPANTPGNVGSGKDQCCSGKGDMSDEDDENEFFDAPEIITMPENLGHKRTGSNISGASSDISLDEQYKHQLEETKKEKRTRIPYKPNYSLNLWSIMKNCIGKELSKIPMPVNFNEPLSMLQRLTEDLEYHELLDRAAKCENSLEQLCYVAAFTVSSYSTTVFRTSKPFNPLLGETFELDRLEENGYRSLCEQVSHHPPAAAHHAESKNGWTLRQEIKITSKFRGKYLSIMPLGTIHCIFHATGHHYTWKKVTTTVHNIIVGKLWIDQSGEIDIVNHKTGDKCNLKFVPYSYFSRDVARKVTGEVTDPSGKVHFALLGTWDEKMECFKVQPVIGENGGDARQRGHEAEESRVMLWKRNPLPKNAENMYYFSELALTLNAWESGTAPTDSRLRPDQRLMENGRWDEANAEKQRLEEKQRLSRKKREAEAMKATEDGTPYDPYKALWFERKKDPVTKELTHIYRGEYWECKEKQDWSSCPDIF
# Sequence of UniProt Q14978 (Q14978 whole entry, looked up): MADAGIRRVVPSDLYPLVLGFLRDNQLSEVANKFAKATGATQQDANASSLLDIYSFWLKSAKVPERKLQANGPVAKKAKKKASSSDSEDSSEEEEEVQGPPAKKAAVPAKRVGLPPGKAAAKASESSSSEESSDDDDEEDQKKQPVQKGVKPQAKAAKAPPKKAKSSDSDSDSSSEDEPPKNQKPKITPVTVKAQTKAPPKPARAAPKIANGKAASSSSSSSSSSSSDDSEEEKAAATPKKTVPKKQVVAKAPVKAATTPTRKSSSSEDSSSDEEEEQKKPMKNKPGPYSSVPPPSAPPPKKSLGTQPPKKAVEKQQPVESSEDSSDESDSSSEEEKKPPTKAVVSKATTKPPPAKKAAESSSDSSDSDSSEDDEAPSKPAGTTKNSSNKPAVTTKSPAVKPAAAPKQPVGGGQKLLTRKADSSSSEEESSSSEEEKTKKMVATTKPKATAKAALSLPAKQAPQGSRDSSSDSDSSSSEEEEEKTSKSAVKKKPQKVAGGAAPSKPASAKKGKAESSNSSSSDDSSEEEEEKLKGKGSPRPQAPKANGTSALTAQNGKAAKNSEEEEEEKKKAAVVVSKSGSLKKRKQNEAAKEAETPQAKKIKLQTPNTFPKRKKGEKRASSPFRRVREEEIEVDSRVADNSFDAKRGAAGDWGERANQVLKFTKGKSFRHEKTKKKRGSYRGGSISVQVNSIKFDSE
# Sequence of UniProt Q96PU5 (Q96PU5 whole entry, looked up): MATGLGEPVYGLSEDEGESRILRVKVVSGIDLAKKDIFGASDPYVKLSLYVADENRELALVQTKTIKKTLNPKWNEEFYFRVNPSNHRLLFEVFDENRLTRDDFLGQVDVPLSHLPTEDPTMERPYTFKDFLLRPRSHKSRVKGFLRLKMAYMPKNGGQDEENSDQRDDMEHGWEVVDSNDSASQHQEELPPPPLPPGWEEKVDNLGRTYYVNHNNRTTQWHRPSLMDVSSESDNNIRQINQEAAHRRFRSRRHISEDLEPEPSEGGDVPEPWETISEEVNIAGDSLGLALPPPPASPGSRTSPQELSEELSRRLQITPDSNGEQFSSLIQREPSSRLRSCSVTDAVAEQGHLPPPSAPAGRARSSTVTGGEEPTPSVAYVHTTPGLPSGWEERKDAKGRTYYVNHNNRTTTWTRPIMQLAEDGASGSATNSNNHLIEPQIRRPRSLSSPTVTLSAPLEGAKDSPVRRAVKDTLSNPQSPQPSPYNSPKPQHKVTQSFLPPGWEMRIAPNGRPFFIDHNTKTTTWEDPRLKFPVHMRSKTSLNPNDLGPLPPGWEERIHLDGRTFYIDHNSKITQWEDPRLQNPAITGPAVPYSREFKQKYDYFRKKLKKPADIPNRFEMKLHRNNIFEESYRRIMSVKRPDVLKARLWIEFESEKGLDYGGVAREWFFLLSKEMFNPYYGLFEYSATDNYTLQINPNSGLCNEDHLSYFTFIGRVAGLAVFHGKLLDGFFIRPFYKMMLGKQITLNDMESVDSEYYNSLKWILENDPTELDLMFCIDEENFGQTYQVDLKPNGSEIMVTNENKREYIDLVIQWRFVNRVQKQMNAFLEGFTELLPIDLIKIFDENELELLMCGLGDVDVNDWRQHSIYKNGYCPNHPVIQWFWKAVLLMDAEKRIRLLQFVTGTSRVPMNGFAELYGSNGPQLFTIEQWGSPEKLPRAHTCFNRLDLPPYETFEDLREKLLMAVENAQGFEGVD
# Sequence of UniProt Q9BRP4 (Q9BRP4 whole entry, looked up): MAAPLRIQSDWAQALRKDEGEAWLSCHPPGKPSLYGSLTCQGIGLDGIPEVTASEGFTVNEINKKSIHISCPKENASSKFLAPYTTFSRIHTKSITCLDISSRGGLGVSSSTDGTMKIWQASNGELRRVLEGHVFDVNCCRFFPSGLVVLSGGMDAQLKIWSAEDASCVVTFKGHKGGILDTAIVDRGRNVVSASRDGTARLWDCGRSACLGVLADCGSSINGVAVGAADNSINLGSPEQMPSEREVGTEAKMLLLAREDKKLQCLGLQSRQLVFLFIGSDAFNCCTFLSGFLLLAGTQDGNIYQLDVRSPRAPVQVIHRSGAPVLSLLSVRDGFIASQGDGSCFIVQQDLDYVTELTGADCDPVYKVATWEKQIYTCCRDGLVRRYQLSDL
# Sequence of UniProt Q96DE0 (Q96DE0 whole entry, looked up): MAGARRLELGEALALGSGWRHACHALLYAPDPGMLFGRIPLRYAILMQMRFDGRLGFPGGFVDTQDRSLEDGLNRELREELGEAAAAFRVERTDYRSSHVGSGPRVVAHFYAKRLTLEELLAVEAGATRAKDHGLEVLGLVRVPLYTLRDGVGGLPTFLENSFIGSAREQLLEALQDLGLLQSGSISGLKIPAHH
# Sequence of UniProt Q9HAN9 (Q9HAN9 whole entry, looked up): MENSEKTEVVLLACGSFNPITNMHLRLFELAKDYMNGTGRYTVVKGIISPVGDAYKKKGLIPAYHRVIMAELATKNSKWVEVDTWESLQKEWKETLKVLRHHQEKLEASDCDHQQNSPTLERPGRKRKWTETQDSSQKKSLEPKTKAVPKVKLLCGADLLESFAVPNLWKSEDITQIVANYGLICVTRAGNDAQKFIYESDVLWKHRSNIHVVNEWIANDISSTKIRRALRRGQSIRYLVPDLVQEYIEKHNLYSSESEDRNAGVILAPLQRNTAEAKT
# Sequence of UniProt Q9HBL8 (Q9HBL8 whole entry, looked up): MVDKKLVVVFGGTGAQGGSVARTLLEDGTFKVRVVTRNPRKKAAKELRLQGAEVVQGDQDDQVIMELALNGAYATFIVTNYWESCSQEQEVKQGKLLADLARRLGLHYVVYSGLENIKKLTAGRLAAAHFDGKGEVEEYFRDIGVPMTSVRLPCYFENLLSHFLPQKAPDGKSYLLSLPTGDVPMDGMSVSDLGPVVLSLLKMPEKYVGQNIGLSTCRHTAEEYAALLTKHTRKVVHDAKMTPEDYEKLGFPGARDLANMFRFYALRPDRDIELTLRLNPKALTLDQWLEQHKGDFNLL
Target,log2 fold change [1],log2 fold change [2],log2 fold change [3],log2 fold change [4],log2 fold change [5],log2 fold change [6],log2 fold change [7],log2 fold change [8],log2 fold change [9],log2 fold change [10]
MMS19 isoform 8 (UniProt Q96T76),-0.01,0.001,0.044,-0.025,0.113,0.053,0.05,0.016,-0.01,-0.01
NUDT16 (UniProt Q96DE0),0.081,0,0.111,0.01,-0.034,-0.004,0.014,0.026,-0.085,0.081
NR2C2 isoform 2 (UniProt P49116),-0.001,-0.067,-0.011,0.006,0.019,-0.039,-0.003,-0.091,0.074,0.007
NFATC2 (UniProt Q13469),-0.049,0.147,-0.002,0.012,0.04,-0.132,0.053,-0.109,-0.201,0.007
"NA, A0A096LPI6",-0.009,-0.009,0.047,0.02,-0.051,0.04,0.023,-0.004,0.008,0.035
MRPS31 (UniProt Q92665),0.003,0.001,-0.032,0.105,-0.004,0.023,0.048,0.064,0.003,-0.066
NMT2 (UniProt O60551),0.028,0.031,0.007,0.004,0.062,0.032,-0.043,0.021,0.041,-0.369 (active)
MRPS10 (UniProt P82664),-0.036,-0.089,-0.103,0.048,0.102,0.023,-0.037,0.04,0.001,-0.012
NOLC1 isoform 2 (UniProt Q14978),0.022,0.036,-0.051,-0.005,-0.11,0.024,-0.034,-0.171,-0.177,0
NEDD4L (UniProt Q96PU5),0.014,0.078,-0.078,0.005,0.016,0.035,0.146,0.019,-0.026,-0.076
NUCKS1 (UniProt Q9H1E3),0.045,-0.098,-0.002,-0.029,-0.052,0,-0.089,0.033,0.067,-0.002
NEU1 (UniProt Q99519),0.001,-0.05,-0.027,0.101,0.003,0,-0.018,-0.011,0.012,-0.047
NBN (UniProt O60934),0.064,0.087,0.06,0.033,0.005,0.028,0.012,0.002,-0.029,0.037
NMNAT1 (UniProt Q9HAN9),0.033,-0.145,-0.302,-0.111,-0.032,0.03,-0.102,-0.008,0.157,-0.046
MPHOSPH10 (UniProt O00566),-0.079,-0.005,-0.412,-0.023,0.031,0.061,0.07,-0.004,0.024,-0.023
MRPL34 (UniProt Q9BQ48),-0.029,-0.167,-0.116,0.101,-0.048,-0.03,0.006,0.018,-0.004,-0.174
NIPSNAP2 (UniProt O75323),0.024,0.065,0.076,0.106,0.044,-0.079,0.071,0.041,0.01,0.007
ORC3 isoform 2 (UniProt Q9UBD5),0.134,-0.068,-0.024,-0.021,0.214,0.042,0.013,0.072,-0.013,0.07
MRPS27 isoform 2 (UniProt Q92552),-0.044,-0.058,0.018,0.061,0.056,0.024,0.074,0.086,-0.048,-0.106
OSTM1 (UniProt Q86WC4),0.034,0.111,0.077,0.107,-0.106,0.001,0.044,-0.047,-0.035,-0.002
NMRAL1 (UniProt Q9HBL8),0.239,-0.118,0.841 (active),-0.054,0.098,0.141,0.029,0.273,-0.055,0.037
MRPS12 (UniProt O15235),-0.013,0.008,-0.13,0.095,-0.052,0.018,0.099,0.165,0.025,-0.063
NECTIN2 (UniProt Q92692),0.002,0.005,0.064,-0.006,0.002,0.008,-0.04,-0.041,-0.045,0.077
PAAF1 (UniProt Q9BRP4),0.038,0.032,0.097,0.068,-0.009,0.009,0.027,0,0.003,0.009
NDUFA6 (UniProt P56556),0.014,0.133,0.11,-0.015,-0.045,0.002,0.104,0.042,-0.031,-0.008
OSBP (UniProt P22059),-0.059,0.111,0.063,0.109,-0.009,0.019,-0.027,-0.042,-0.001,0.013
MTOR (UniProt P42345),0.015,0.041,0.021,-0.011,0.036,0.047,0.034,-0.004,0.065,-0.03
